Experimental data taken from PubChem BioAssay AID1974 (The Scripps Research Institute Molecular Screening Center, 2009).
Out of some 300,000 compounds screened, about 3,200 (1.1%) were called active.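 Rule for the calls: active = inhibition above the campaign mean inhibition plus 3 SD (cut at about 35% in these data); inactive = the rest.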 The entries come from a sample that favours actives as a whole.

Each compound was assayed against Glutathione S-transferase omega-1 (Homo sapiens) (UniProt P78417) (assay: inhibitors of recombinant GSTO1, primary screen, counter-screen for RBBP9 inhibitor project, biochemical, fluorescence polarization (AID 1974;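 note: 0% = GSTO1-1 with DMSO and 100% = wells lacking GSTO1-1 enzyme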)). Conditions: recombinant GSTO1, activity-based probe fluorescence polarization; at 5.96 µM; stronger effect = higher value.
Chain of Glutathione S-transferase omega-1 (Homo sapiens) (P78417 whole entry, looked up): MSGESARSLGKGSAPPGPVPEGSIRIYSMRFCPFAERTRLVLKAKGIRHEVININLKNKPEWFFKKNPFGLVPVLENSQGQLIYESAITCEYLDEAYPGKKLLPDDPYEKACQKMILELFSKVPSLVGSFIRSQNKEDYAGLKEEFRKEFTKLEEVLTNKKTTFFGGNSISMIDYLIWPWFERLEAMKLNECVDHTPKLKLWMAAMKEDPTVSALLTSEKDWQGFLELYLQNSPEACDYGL

Structure (SMILES) | inhibition
Oc1ccc(N=Nc2nccs2)c(O)c1 | 36.6% (active)
COc1ccc(C(=O)Oc2ccc(-c3nnco3)cc2)cc1S(=O)(=O)N1CCOCC1 | 8.84% (inactive)
NC(=O)NC(=O)C(OC(=O)CCNS(=O)(=O)c1ccccc1)c1ccccc1 (stereo not drawn) | -0.72% (inactive)
CC(=O)N(C)c1ccc(NC(=O)C(F)(F)F)cc1 | 2.55% (inactive)
CCCCn1c(N)c(N(CC(C)C)C(=O)CN(C)S(=O)(=O)c2ccc(F)cc2)c(=O)[nH]c1=O | 16.4% (inactive)
OCc1ccc(-c2ccccc2)c(-c2ccccc2)c1 | 0.95% (inactive)
Cc1ccc(/C=C2\SC(=S)N(CCC(=O)Nc3ccc(O)cc3)C2=O)cc1 | -1.64% (inactive)
Cc1nn(C)c(C)c1NS(=O)(=O)c1ccc(OC(F)(F)F)cc1 | 5.1% (inactive)
COc1ccc(Cl)cc1NC(=O)CN1CCN(C(=O)N2CCOCC2)CC1 | 1.76% (inactive)
S=c1[nH]nc(-c2ccc(Cl)cc2)n1CC1CCCO1 (stereo not drawn) | 6.47% (inactive)
COC1=C(N2CCOCC2)C(=O)c2ccccc2C1=O | 57.8% (active)
CCN(CC(=O)NCc1ccc(Cl)cc1)C(=O)CSc1ccccc1 | -6.37% (inactive)
CCN(CC(=O)Nc1c(F)cccc1F)C(=O)C1CCC1 | 0.37% (inactive)
CCN1CC=C2C(C#N)=C(N)C(C#N)(C#N)[C@H](c3ccoc3)[C@H]2C1 | 38% (active)
CC(=O)c1c(C)[nH]c(C(=O)CN2C(=O)NC(C)(C)C2=O)c1C | -0.38% (inactive)
Fc1cccc(Cl)c1CSc1ccc(-c2ccco2)nn1 | 3.45% (inactive)
CSc1nnc(C2CCCN(CC(=O)Nc3ccccc3N3CCOCC3)C2)n1C(C)C (stereo not drawn) | 4.43% (inactive)
COc1cccc(NC(=O)CSc2nnc(-c3cccnc3)o2)c1 | -6.7% (inactive)
CCOC(=O)C1=C(c2ccc(OC)cc2)C(=O)c2ccccc2C1=O | 40.5% (active)
Cc1ccccc1NCC(=O)N/N=C\c1ccc([N+](=O)[O-])s1 | 15.2% (inactive)

Structure (SMILES) | inhibition
NC(=O)NCCCC(=O)O | 6.89% (inactive)
CCOC(=O)[C@H]1[C@H]2COc3ccc(Cl)cc3[C@@H]2N2C(=O)c3cc(C)ccc3NC(=O)[C@@]12C | 1.13% (inactive)
Cc1ccc(NS(=O)(=O)c2ccc(C(=O)NCCCN3CCOCC3)cc2)cc1 | 10.7% (inactive)
CCCNC(=O)c1onc(CSc2ccc(F)cc2)c1C(=O)NC(C)C | -6.69% (inactive)
CC(C)N(C(=O)c1ccc(-c2ccccc2F)cc1)C(C)C | 0.63% (inactive)
COc1cc(NC(=O)CSC(=S)N2CCCC2)c(OC)cc1Cl | 1.86% (inactive)
CCOCCn1[nH]c2ccccc2c1=O | 1.49% (inactive)
O=C(Cn1c(-c2ccccn2)nc2ccccc21)NCCN1CCOCC1 | 98.3% (active)
O=C(CN1C(=O)c2ccccc2C1=O)NCc1ccc(C(=O)O)cc1 | 3.69% (inactive)
CN(C)c1ccc(S(=O)(=O)NCC(=O)NCC2CCCCC2)cc1[N+](=O)[O-] | -5.25% (inactive)
CCOC(=O)c1c(C)[nH]c(C(=O)OCC(=O)N2CCCC2=O)c1C | -4.82% (inactive)
c1ccc(CSc2nnc(-c3ccco3)c(-c3ccco3)n2)cc1 | 59.8% (active)
CCOc1ccc(CCNC(=O)COC(=O)c2ccc(F)c(S(=O)(=O)N3CCOCC3)c2)cc1OCC | 11.6% (inactive)
O=C(Cc1c(Cl)cccc1Cl)NC1CC1 | 3.33% (inactive)
CN(CC1CCCO1)S(=O)(=O)c1ccc(C(=O)Nc2ccc(F)cc2)cc1 (stereo not drawn) | 2.1% (inactive)
Cc1csc(NC(=O)NC2(C(F)(F)F)Oc3ccccc3O2)n1 | 28.1% (inactive)
Cc1ccc(-c2nn(-c3ccc(F)cc3)cc2C(=O)NCC(c2cccs2)N2CCOCC2)cc1 (stereo not drawn) | -3.34% (inactive)
CCN(C(=O)COC(=O)c1cc(NS(=O)(=O)c2ccc(Cl)c([N+](=O)[O-])c2)ccc1O)C1CCCCC1 | 38.5% (active)
O=c1[nH]c(=O)c2nc3ccccc3nc2[nH]1 | 5.15% (inactive)
Cc1ccc2nc(-c3ccncc3)cc(C(=O)Nc3ccncc3)c2c1 | 0.09% (inactive)

Structure (SMILES) | inhibition
Cc1cc(C)cc(NC(=O)COc2coc(CN3CCN(c4ccccc4)CC3)cc2=O)c1 | -4.3% (inactive)
COc1ccc(CNC(=O)[C@@H]2CC=C[C@@H]3CCN(C4CC4)C(=O)[C@@H]32)cc1 | -0.21% (inactive)
CCCOc1ccc(/C=N/NC(=O)C2CC2)c(OCCC)c1 | 5.8% (inactive)
CC(C)(C)C(=O)OCc1nc(-c2ccc(O)c(O)c2)cs1 | 37.1% (active)
CCC1(CC)C(=O)C2=C3C1[C@H](C(=O)OC)C=C(C(=O)OC)C[C@H]3[C@H]1C(=O)N(Cc3ccccc3)C(=O)[C@H]1[C@H]2C (stereo partly drawn) | 1.43% (inactive)
CCOC(=O)c1c(-c2ccccc2)oc2cc(Br)c(O)c(C=O)c12 | 0.6% (inactive)
CN(C)CCn1c2c(c(SCC(=O)NCc3ccccc3)nc1=O)CCC2 | 0.7% (inactive)
CC(C)c1ccc(S(=O)(=O)N2CCN(C(=O)CN3C(=O)NC(C)(c4ccccc4)C3=O)CC2)cc1 (stereo not drawn) | 4.89% (inactive)
O=C(c1[nH]ncc1-c1ccc(Cl)cc1)C1CO1 (stereo not drawn) | 69.7% (active)
COc1ccc(S(=O)(=O)N2CCOCC2)cc1NC(=O)CSc1ncnc2ccccc12 | 38.4% (active)
COc1ccc2c(c1)[C@H]1[C@H](CO2)[C@H](c2ccccc2)[C@]2(C)C(=O)Nc3cc(F)c(F)cc3C(=O)N12 | -3.75% (inactive)
CCC(C)c1ccccc1N1CC(C(=O)N2CCN(S(=O)(=O)c3ccc(F)cc3)CC2)CC1=O (stereo not drawn) | 2.71% (inactive)
CSc1ccccc1NC(=O)c1cnc2sc(C)cn2c1=O | -0.65% (inactive)
Cc1cccn2c(=O)nc(SCC(=O)NCc3ccccc3Cl)nc12 | 0.44% (inactive)
COc1ccc(C(CNC(=O)c2cccc(S(=O)(=O)Nc3ccccc3Cl)c2)N2CCOCC2)cc1 (stereo not drawn) | -26.9% (inactive)
Cc1cc(Cl)c(S(=O)(=O)Nc2ccc3c(c2)OCCO3)cc1OCC(N)=O | 35.7% (active)
O=C(Nc1cccc(F)c1)c1cc(-c2ccco2)nc2ccccc12 | -14.9% (inactive)
O=C(Nc1ccc(S(=O)(=O)Nc2nccs2)cc1)c1cc(-c2ccncc2)nc2ccccc12 | 44.3% (active)
